Records with an inconclusive call do not appear. Unmarked numbers belong to inactive results. Activity calls are given as the source filed them. Calls come from the whole dose curve; as a rule, active = well fitted curve in the direction sought with a large enough effect; inconclusive = small, poorly fitted or top-dose-only effect, or another doubt; inactive = no such curve, though single readings can be large; an effect the other way counts as inactive or inconclusive.

Results on 24 molecules are retold here after PubChem BioAssay (NCATS).

Assay [1] concerns the target Rap guanine nucleotide exchange factor 3 (Homo sapiens) (UniProt O95398). The experiment in a line: Confirmatory qHTS for antagonist of cAMP-regulated guanine nucleotide exchange factor 3 (EPAC1) (AID 1645880). Note: nearly all actives have a fitted effect of over 55% in size. Note: potency is the fitted concentration of half-maximal effect. The note with it: EPAC1 Rap1B-BODIPY-GDP exchange, fluorescence; series mostly up to 115 µM. A digest of the protocol:
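Released BODIPY-GDP fluoresces less than Rap1-bound BODIPY-GDP; the signal is followed at 480/540 nm at 5-min intervals over 30 min, after 5 min at room temperature. Reactions contain 100 nM EPAC1, 250 nM RAP1B-BODIPY-GDP and 50 uM GDP; results are normalized to ATA and DMSO.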

Assay [2] shares this target. The experiment in a line: Confirmatory qHTS for agonist of cAMP-regulated guanine nucleotide exchange factor 3 (EPAC1) (AID 1645881).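 Note: EPAC1 catalysed release of BODIPY-GDP from Rap1B seen as fluorescence loss; 100% = effect of cAMP agonist control; nearly all actives have a fitted effect of over 75% in size.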 The note with it: EPAC1 Rap1B BODIPY-GDP exchange fluorescence; series mostly up to 154 µM. A general note: In qHTS, concentration-response curves come from the screen itself.
Assay [3] concerns the target Rap guanine nucleotide exchange factor 4 (Homo sapiens) (UniProt Q8WZA2). Put plainly: Confirmatory qHTS for agonist of cAMP-regulated guanine nucleotide exchange factor 4 (EPAC2) (AID 1645884). Note: % is set by controls: 0 for no effect and ±100 for the full control effect; nearly all actives have a fitted effect of over 65% in size. Conditions: EPAC2 GEF activity, Rap1B-BODIPY-GDP fluorescence; series mostly up to 154 µM.
Assay [4] has the same target. The experiment in a line: Confirmatory qHTS for antagonist of cAMP-regulated guanine nucleotide exchange factor 4 (EPAC2) (AID 1645885). For activity change, negative = inhibition: % is set by controls: 0 for no effect and ±100 for the full control effect. Note: nearly all actives have a fitted effect of over 25% in size. Conditions: EPAC2 Rap1B-BODIPY-GDP exchange fluorescence, biochemical; series mostly up to 12.7 µM.
The target of assay [5] is Rap guanine nucleotide exchange factor 3 (Homo sapiens) (UniProt O95398). Put plainly: Counterscreen qHTS for antagonist of cAMP-regulated guanine nucleotide exchange factor 3 (EPAC1) (AID 1645888). Note: % of control where 0% means no effect. Conditions: Rap1B-BODIPY-GDP nucleotide exchange, fluorescence; series mostly up to 154 µM. A digest of the protocol:
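Measured: fluorescence of BODIPY-GDP bound to Rap1B, which falls as exchange proceeds. Conditions include 50 uM competing GDP, 5 and 30 min reads, and a later cAMP challenge for antagonist detection.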
Background: The purpose of a counterscreen is to sort out artefacts and off-target activity.

Rap guanine nucleotide exchange factor 3 (Homo sapiens), sequence (O95398 whole entry, looked up): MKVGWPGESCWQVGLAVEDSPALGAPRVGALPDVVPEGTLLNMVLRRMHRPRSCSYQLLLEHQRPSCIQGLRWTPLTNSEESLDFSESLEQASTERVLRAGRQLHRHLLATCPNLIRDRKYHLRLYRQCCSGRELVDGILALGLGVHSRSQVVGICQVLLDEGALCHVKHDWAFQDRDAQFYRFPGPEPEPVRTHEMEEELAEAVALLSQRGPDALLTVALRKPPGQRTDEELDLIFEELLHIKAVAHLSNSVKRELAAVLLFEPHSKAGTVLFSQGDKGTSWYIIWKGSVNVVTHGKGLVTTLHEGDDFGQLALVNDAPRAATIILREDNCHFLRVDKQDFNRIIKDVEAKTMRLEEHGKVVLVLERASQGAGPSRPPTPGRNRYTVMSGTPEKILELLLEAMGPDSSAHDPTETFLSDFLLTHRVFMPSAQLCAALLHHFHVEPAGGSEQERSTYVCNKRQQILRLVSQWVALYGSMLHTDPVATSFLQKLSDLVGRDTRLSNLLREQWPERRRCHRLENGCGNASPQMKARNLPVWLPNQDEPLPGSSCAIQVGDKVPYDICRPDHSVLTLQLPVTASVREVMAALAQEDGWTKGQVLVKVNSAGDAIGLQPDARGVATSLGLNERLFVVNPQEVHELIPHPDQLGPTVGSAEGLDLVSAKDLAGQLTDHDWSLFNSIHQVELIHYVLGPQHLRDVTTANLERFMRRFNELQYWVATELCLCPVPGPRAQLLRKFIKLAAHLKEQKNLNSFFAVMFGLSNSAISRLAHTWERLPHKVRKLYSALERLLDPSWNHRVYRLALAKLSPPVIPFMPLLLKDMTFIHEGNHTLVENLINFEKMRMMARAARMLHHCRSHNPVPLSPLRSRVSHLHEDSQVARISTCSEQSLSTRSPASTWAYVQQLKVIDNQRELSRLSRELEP
Rap guanine nucleotide exchange factor 4 (Homo sapiens), sequence (Q8WZA2 whole entry, looked up): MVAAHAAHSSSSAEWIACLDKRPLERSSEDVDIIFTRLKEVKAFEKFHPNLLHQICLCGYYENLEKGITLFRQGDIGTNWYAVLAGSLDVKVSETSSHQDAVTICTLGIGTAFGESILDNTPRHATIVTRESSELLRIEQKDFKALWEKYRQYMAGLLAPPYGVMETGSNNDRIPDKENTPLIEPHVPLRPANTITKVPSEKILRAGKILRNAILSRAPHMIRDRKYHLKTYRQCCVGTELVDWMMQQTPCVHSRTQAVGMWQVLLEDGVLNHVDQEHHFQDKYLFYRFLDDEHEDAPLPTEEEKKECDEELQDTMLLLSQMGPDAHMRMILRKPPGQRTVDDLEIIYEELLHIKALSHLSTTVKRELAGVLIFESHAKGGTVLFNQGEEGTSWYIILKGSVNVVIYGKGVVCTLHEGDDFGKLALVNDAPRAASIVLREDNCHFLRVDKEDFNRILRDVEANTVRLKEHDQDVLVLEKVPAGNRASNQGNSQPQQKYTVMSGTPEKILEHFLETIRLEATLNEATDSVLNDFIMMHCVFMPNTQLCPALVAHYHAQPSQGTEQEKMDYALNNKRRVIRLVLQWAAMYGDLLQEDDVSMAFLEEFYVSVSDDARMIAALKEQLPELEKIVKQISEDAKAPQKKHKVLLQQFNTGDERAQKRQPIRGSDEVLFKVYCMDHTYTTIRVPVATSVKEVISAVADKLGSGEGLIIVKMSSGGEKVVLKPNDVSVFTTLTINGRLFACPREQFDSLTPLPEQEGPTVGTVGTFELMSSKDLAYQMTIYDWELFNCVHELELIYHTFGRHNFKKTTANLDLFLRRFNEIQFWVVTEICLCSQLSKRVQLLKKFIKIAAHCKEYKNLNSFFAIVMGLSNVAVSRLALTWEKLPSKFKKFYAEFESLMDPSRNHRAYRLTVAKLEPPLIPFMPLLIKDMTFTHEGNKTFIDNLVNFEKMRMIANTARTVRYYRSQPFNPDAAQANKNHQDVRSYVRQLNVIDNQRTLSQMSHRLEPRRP

For the molecule `CCc1cccc(C)c1Nc1c(-c2cccs2)nc2ncccn12`, the Potency entry in assay [1], in assay [2], in assay [3], in assay [4] and in assay [5] was “inactive” each time.

As for `CCOc1cc(/C=C2\C(=N)N3N=C(S(C)(=O)=O)SC3=NC2=O)ccc1OCCOc1cccc(OC)c1`, the Potency in assay [1] is 19 µM (active). For the same molecule, the Potency entry in assay [2], in assay [3], in assay [4] and in assay [5] was “inactive” in each case.

As for `CCCC(=O)Nc1nnc(SCc2cc(=O)c3ccc(C)cc3[nH]2)s1`, the Potency result in assay [1], in assay [2], in assay [3], in assay [4] and in assay [5] was “inactive” in each case.

Consider `CC1CN(C(=O)N2CCOCC2)CCN1C(=O)N1CCOCC1` (stereo not given), for which the Potency entry in assay [1], in assay [2], in assay [3], in assay [4] and in assay [5] was “inactive” each time.

On to `Cc1ccc2nc(NC(=O)CSc3nc(=O)n(CCCN(C)C)c4c3CCC4)sc2c1`, for which the Potency result in assay [1], in assay [2] and in assay [4] was “inactive” in each case. The activation in assay [3] is 2.81% [at 17.1 µM, percent relative to cAMP agonist control]. Moreover, the activity change, negative = inhibition in assay [5] is -5.22% [at 30.8 µM].

Take `O=C(c1ccc([N+](=O)[O-])o1)N1CCN(c2nc3c(Cl)cccc3s2)CC1`: the Potency entry in assay [1], in assay [2], in assay [3], in assay [4] and in assay [5] was “inactive” throughout.

For `CCCc1cc(C(=O)Nc2ccccc2SC)no1`, the Potency result in assay [1], in assay [2], in assay [3], in assay [4] and in assay [5] was “inactive” in each case.

As for `CC(=O)Nc1ccc(S(=O)(=O)NCCC(=O)Nc2cc(C)ccn2)cc1`, the Potency result in assay [1], in assay [2], in assay [3], in assay [4] and in assay [5] was “inactive” throughout.

As to `Cc1ccc(N(Cc2cccs2)C(=O)c2ccccc2Cl)cc1`, the Potency result in assay [1], in assay [2], in assay [3], in assay [4] and in assay [5] was “inactive” in each case.

In the case of `CCN(CC)c1ccc(Nc2nc(-c3cccnc3)cs2)cc1`, the Potency result in assay [1], in assay [2], in assay [3], in assay [4] and in assay [5] was “inactive” throughout.

With `CCOC(=O)CSc1ccc2nnc(-c3ccccc3)n2n1`, the Potency entry in assay [1], in assay [2] and in assay [4] was “inactive” in each case. For the same molecule, the activation in assay [3] was 7.87% [at 17.1 µM, percent relative to cAMP agonist control]. Further, the activity change, negative = inhibition in assay [5] was -6.6% [at 30.8 µM].

In the case of `CCOC(=O)[C@H]1Nc2ccc(Cl)cc2[C@@H]2[C@H]1C1CC(c3ccccc31)N2C(=O)OCc1ccccc1` (stereo not given in full), the Potency result in assay [1], in assay [2] and in assay [4] was “inactive” throughout. Further, the activation in assay [3] is 1.97% [at 17.1 µM, percent relative to cAMP agonist control]. For the same molecule, in assay [5], the activity change, negative = inhibition was 4.44% [at 30.8 µM].

Take `O=C1CC(=O)N(CCc2ccccc2)C(=O)N1CCc1ccccc1`: the Potency result in assay [1], in assay [2], in assay [3], in assay [4] and in assay [5] was “inactive” in each case.

Consider `Cc1cc(SCC(=O)c2ccc(O)c(O)c2)nc2ccccc12`, for which the Potency in assay [1] was 14.1 µM (active). Further, the Potency entry in assay [2] and in assay [4] was “inactive” in each case. For the same molecule, the activation in assay [3] was 11.2% [at 17.1 µM, percent relative to cAMP agonist control]. The activity change, negative = inhibition in assay [5] was -6.86% [at 30.8 µM].

Regarding `COc1ccc(C(NC(C)=O)c2cc(Cl)c3cccnc3c2O)cc1` (stereo not given), the Potency entry in assay [1], in assay [2] and in assay [4] was “inactive” each time. The activation in assay [3] is 3.14% [at 17.1 µM, percent relative to cAMP agonist control]. Besides, the activity change, negative = inhibition in assay [5] is -6.93% [at 30.8 µM].

With `Cc1ccc(Cl)c2c1N[C@@H](c1ccc(C(=O)O)cc1)[C@H]1CC=C[C@@H]21`, in assay [1], the Potency is 84.9 µM (active). Moreover, the Potency entry in assay [2], in assay [3], in assay [4] and in assay [5] was “inactive” each time.

As for `O=C1NN(c2ccccc2)C(=O)/C1=C\c1coc2ccc(O)cc2c1=O`, the Potency in assay [1] was 21.3 µM (active). The Potency entry in assay [2], in assay [3], in assay [4] and in assay [5] was “inactive” each time.

On to `CN1OC[C@@H]2CN(S(=O)(=O)c3cc(Cl)cc(Cl)c3)[C@H](c3ccc(-c4ccc(C#N)cc4)cc3)C[C@@H]21`, for which the Potency entry in assay [1], in assay [2], in assay [3], in assay [4] and in assay [5] was “inactive” each time.

Turning to `COC(=O)CSc1nc2sc3c(c2c(=O)n1-c1ccc(OC)cc1)CCN(C)C3`, the Potency entry in assay [1], in assay [2], in assay [3], in assay [4] and in assay [5] was “inactive” throughout.

With `N#CC1(NC(=O)COC(=O)c2nc(Cl)c(Cl)c(N)c2Cl)CCCCC1`, the Potency result in assay [1], in assay [2], in assay [3], in assay [4] and in assay [5] was “inactive” in each case.

Consider `Cc1cc(C)cc(C(O)c2ncc(-c3ccccc3Cl)[nH]2)c1` (stereo not given), for which the Potency entry in assay [1], in assay [2] and in assay [4] was “inactive” in each case. The activation in assay [3] was 2.23% [at 17.1 µM, percent relative to cAMP agonist control]. The activity change, negative = inhibition in assay [5] was -7.63% [at 30.8 µM].

As for `CC(=O)N(C(C)=O)N1C(=O)c2cccc3c(N4CCOCC4)ccc(c23)C1=O`, the Potency entry in assay [1], in assay [2] and in assay [4] was “inactive” each time. In addition, the activation in assay [3] was 18.1% [at 17.1 µM, percent relative to cAMP agonist control]. In addition, in assay [5], the activity change, negative = inhibition is 16.3% [at 30.8 µM].

For the molecule `COc1ccc(-n2nnnc2SCC(=O)c2ccc(O)c(O)c2)cc1`, the Potency in assay [1] was 9.53 µM (active). Further, the Potency entry in assay [2], in assay [3], in assay [4] and in assay [5] was “inactive” in each case.

Regarding `Cc1cccc(C(=O)Nc2cccc(C(=O)N/N=C/c3cccc(C)n3)c2)c1`, the Potency result in assay [1], in assay [2], in assay [3], in assay [4] and in assay [5] was “inactive” in each case.
